# Experimental data: PubChem BioAssay (Tox21)
# Inconclusive results are not listed. Unmarked numbers belong to inactive results. The source made the active and inactive calls. Calls follow the shape of the dose curve; as a rule, active = well fitted cell-killing curve with a large enough effect in the repeat runs; inconclusive = weak or mixed curves; inactive = flat fitted curve, though single readings scatter.
# Experiment: qHTS RealTime-Glo MT Cell Viability Assay in HepG2 cells - 32 hour (AID 1224877); also: nearly all actives have a fitted effect of over 55% in size
# Conditions: RealTime-Glo luminescence; series mostly up to 76.8 µM; activity change, negative = cytotoxic: at the top concentration
# Description: U.S. Tox21 Program National Center for Advancing Translational Sciences [NCATS] NIH Chemical Genomics Center [NCGC] U.S. Environmental Protection Agency [EPA] National Institutes of Environmental Health Sciences [NIEHS] National Toxicology Program [NTP] U.S. Food and Drug Administration [FDA] Tox21 Assay Overview: Measure of cell viability is critical in the cell-base assay. Analysis of cell viability is necessary for the characterization of cell responses to cytotoxic drugs and environmental stress. A RealTime-Glo MT Cell Viability Assay to monitor cell viability in real time of continues cell culture during 40 hours of compound treatment was used to screen Tox21 10K library compounds in HepG2 cells. The RealTime-Glo MT Cell Viability Assay is a nonlytic, homogeneous, bioluminescent method to measure cell viability in real time using a simple, plate-based method. The assay involves adding NanoLuc luciferase and a cell-permeant prosubstrate to cells in culture. Viable cells reduce the proprietary prosubstrate to generate a substrate for NanoLuc luciferase. This substrate diffuses from cells into the surrounding culture medium, where it is rapidly used by the NanoLuc Enzyme to produce a luminescent signal. The signal correlates with the number of viable cells, making the assay well suited for cytotoxicity studies.
# Tox21 Assay Protocol Summary: The mixture of HepG2 cell suspension and reagents were dispensed at 600cells/6 ul/well in 1536-well tissue culture treated black solid bottom plates using a Multidrop dispenser. After the assay plates were incubated at a 37 C/5% CO2 incubator for 5 hours, 23 nL of compounds dissolved in DMSO, positive and negative controls was transferred to the assay plate by a pintool work station. The plates were incubated at 37 C for 40 hours. The luminescence intensity were measured at 0h, 8h, 16h, 24h, 32h and 40h time points using ViewLux plate reader during compound treatment.
# % is scaled to controls: 0 for no effect and ±100 for the full control effect; potency is read from the fitted curve at half-maximal effect.
SMILES,"activity change, negative = cytotoxic",Potency
CCCCCCC(=O)CCCCCC/C=C/C[C@@H](O)[C@H](O)[C@@](N)(CO)C(=O)O,0.443% [at 15.8 µM],
NCCOS(=O)(=O)O,2.61%,
C1CN2CCC1CC2,1.46% [at 35.3 µM],
O=[N+]([O-])c1cccc(CCl)c1,0.812%,
CCN[C@@H](C)Cc1cccc(C(F)(F)F)c1,2.22% [at 35.3 µM],
COC(=O)[C@@H](N)CCCN/C(N)=N/[N+](=O)[O-],2.87% [at 35.3 µM],
BrCCc1ccccc1,0.0021%,
O=C(Cl)C(Cl)(Cl)Cl,0.0148%,
NC(=O)CS(=O)C(c1ccccc1)c1ccccc1 (stereo not given),-0.02% [at 35.3 µM],
CCN(CCO)CCn1c(Cc2ccccc2)nc2c1c(=O)n(C)c(=O)n2C,3.58% [at 35.3 µM],
CCOC(=O)CC(SP(=S)(OC)OC)C(=O)OCC (stereo not given),-0.629% [at 35.3 µM],
CN(CCO)CCO,-3.98%,
CCSC(=O)Cl,-0.523%,
CON(C)C(=O)Nc1ccc(Br)cc1,1.58%,
CCCC(C)(COC(N)=O)COC(N)=O,-0.703%,
CCOC(=O)C(SP(=S)(OC)OC)c1ccccc1 (stereo not given),-6.58%,
CCC1(c2ccccc2)CCC(=O)NC1=O (stereo not given),-0.212% [at 35.3 µM],
CC(=O)OCC1=C(C(=O)O)N2C(=O)[C@@H](N)[C@H]2SC1,0.0723% [at 15.8 µM],
C[C@@H](N)[C@@H](O)c1ccccc1,-0.279% [at 35.3 µM],
c1cncc([C@@H]2CCCCN2)c1,1.77%,

SMILES,"activity change, negative = cytotoxic",Potency
CCC(CC)(CNC(=O)CCCO)c1cccc(OC)c1,2.08% [at 35.3 µM],
CN(C)C1CCCCC1,1.34%,
CCC(C)C(C)(COC(N)=O)COC(N)=O (stereo not given),0.705% [at 35.3 µM],
NC(=O)OCCCc1ccccc1,2.61% [at 35.3 µM],
O=[N+]([O-])CCO,0.432%,
CCC(=O)c1ccc(Cl)cc1,1.12%,
NNCc1ccccc1,1.26%,
CN1COCN(Cc2cnc(Cl)s2)/C1=N\[N+](=O)[O-],1.66%,
C[C@]12C=CC(=O)C=C1CC[C@@H]1[C@@H]2CC[C@@]2(C)[C@H]1CC[C@]2(C)O,-4.73% [at 35.3 µM],
CC(C)(C)C(=O)Cl,1.53%,
CC(C)(O)C(Cl)(Cl)Cl,1.26% [at 35.3 µM],
O=C(O)C(Cl)Br (stereo not given),4.01%,
CCN(CCO)CCO,-0.519%,
CC(C)[C@]12CC(=O)[C@H](C)[C@H]1C2,2.04%,
CC(Cl)(Cl)Cl,2.99%,
CC(C)[N+](C)(CCC(C(N)=O)(c1ccccc1)c1ccccc1)C(C)C,,21.3 µM (active)
C=C(C)[C@H]1CN[C@H](C(=O)O)[C@H]1CC(=O)O,-1.08% [at 35.3 µM],
CC(Cc1ccccc1)NCCCCl (stereo not given),2.43% [at 35.3 µM],
CCOC(=O)Nc1cccc(OC(=O)Nc2ccccc2)c1,1.11%,
C[C@H](N)C(=O)c1ccccc1,-0.625%,
